Source: PubChem
Only a selection was taken, and hits are over-represented in it overall.
CapD inh – blocks the Bacillus anthracis CapD enzyme | 140,000 tested, 0.23% active | AID 492967 | z-score (test concentration not listed) | purified CapD enzyme, fluorescence intensity read-out; active compounds read low; in the data active means z-score mostly below about -2.9, no sharp cut-off; inactive means mostly above about -1.9
Numbers stand for hits; – = inactive.

SMILES | CapD inh
CCOC(=O)c1sc2nc(CC(=O)OC)nc(NCc3ccccc3Cl)c2c1C | –
N#Cc1ccc(SCCO)c([N+](=O)[O-])c1 | –
O=C(COc1ccccc1)Nc1ccc(-c2cn3cccnc3n2)cc1 | –
CSC1=N/C(=C/c2cccs2)C(=O)N1 | -4
COc1ccc(-c2cnnc(N/N=C/c3c(C)[nH]n(-c4ccccc4)c3=O)n2)cc1 | –
N#C[C@@H]1[C@@H](C(=O)c2ccc(F)cc2)N2C=Cc3ccccc3[C@@H]2[C@@]1(C#N)C(=O)c1ccccc1 | –
O=c1c(N2CCN(c3ccccc3)CC2)csc2ccccc12 | –
COc1ccc(CSc2ccc(S(=O)(=O)N3CCc4ccccc43)cc2C(=O)NCC2CCCO2)cc1 (centres undefined) | –
S=C(NCc1ccccc1)N/N=C/c1ccco1 | –
CCCCC1(C)OC(=O)C(=Cc2ccc(Br)o2)C(=O)O1 (centres undefined) | -4.42
Cc1nnsc1C(=O)Nc1nn(C)c2cccc(F)c12 | –
COc1ccc(N(C(C)=O)S(=O)(=O)c2ccc(F)cc2)cc1 | -7.35
Cc1ccc2scc(N3CCOCC3)c(=O)c2c1 | -4.2
CN(C)c1ccc(/C=C2\C(=N)N3N=C(S(C)(=O)=O)SC3=NC2=O)cc1 | –
CC(C)(C)NS(=O)(=O)c1ccc(NC(=O)c2ccc(Br)o2)cc1 | –
